SMILES strings stand for the structures. Inconclusive results are not listed. Values without a mark were called inactive. Calls of active or inactive are those of the source. Calls follow the shape of the dose curve; as a rule, active = well fitted cell-killing curve with a large enough effect in the repeat runs; inconclusive = weak or mixed curves, or effect the other way; inactive = no such curve, though single readings can be large or run the other way.

The source of these data is PubChem BioAssay (Tox21).
% is scaled to controls: 0 for no effect and ±100 for the full control effect.

The test is described as follows: qHTS assay to identify small molecule antagonists of the glucocorticoid receptor (GR) signaling pathway - cell viability counter screen (AID 720693). Also: nearly all actives have a fitted effect of over 55% in size. Particulars: GR-bla HeLa viability, CellTiter-Glo luminescence, 18 h, with 5 nM dexamethasone present; series mostly up to 58.5 µM; viability change, negative = cytotoxic: at the top concentration. A general note: In qHTS, concentration-response curves come from the screen itself.
Regarding `O=C(O)c1ccccc1C(=O)OCc1ccccc1`, the “viability change, negative = cytotoxic” value is 5.97%. For the molecule `Cc1ccc2c(c1)c1c3n2CCNC3CCC1` (stereo not given), the “viability change, negative = cytotoxic” value was -9.35%.

For `O=C(O)c1ccccc1C(=O)Nc1ccc(S(=O)(=O)Nc2nccs2)cc1`, the “viability change, negative = cytotoxic” value was 1.9%. Take `C[C@H](CCC(=O)O)[C@H]1CC[C@H]2[C@@H]3[C@H](O)C[C@@H]4C[C@H](O)CC[C@]4(C)[C@H]3C[C@H](O)[C@]12C`: the Potency result is “inactive”. `CC(CC(=O)O)CC(C)(C)C` (stereo not given): the “viability change, negative = cytotoxic” value is -0.184%.

Consider `CCCOCCOCCOCCO`, for which the “viability change, negative = cytotoxic” value was 26.8%. On the same count and under the same terms, the figure for `COc1ccc(/C=N/NC(=O)c2ccncc2)cc1OC` is -0.806%; for `C1=C\CC/C=C\CC/1` it is 1.23% [at 78.9 µM]. Regarding `O=C(O)/C=C/c1ccccc1`, the Potency entry was “inactive”.

Consider `Cn1c(=O)c2c(ncn2CC2OCCO2)n(C)c1=O`, for which the “viability change, negative = cytotoxic” value was -0.367%. Still for that read-out and setting: under `Nc1ccc(S(=O)(=O)Nc2ccccn2)cc1` stands 7.07% [at 27 µM]. On to `O=S(=O)(O)CCO`, for which the “viability change, negative = cytotoxic” value is -0.118% [at 78.9 µM].

In the case of `CCN(CCC#N)c1ccccc1`, the “viability change, negative = cytotoxic” value is -3.11%. Still for that read-out and setting: the figure for `CC(=O)OCCCc1ccccc1` is 7.89%; for `CCCCCC(=O)OCC` it is -0.191%; for `COCC(=O)Nc1c(I)c(C(=O)NCC(O)CO)c(I)c(C(=O)N(C)CC(O)CO)c1I` (stereo not given) it is -6.42% [at 27 µM]. In the case of `CCCCCCCCCOCC1CO1` (stereo not given), the “viability change, negative = cytotoxic” value is -0.884% [at 78.9 µM]. For the molecule `O=C1NC2NC(=O)NC2N1` (stereo not given), the “viability change, negative = cytotoxic” value is -8.57%. Turning to `COc1cc2c3cc1Oc1cc(ccc1O)C[C@@H]1c4c(cc(OC)c(O)c4Oc4ccc(cc4)C[C@@H]3N(C)CC2)CC[N+]1(C)C`, the “viability change, negative = cytotoxic” value is 1.8%. Same read-out and setting: under `O=C(O)C(=O)Nc1cccc(-c2nn[nH]n2)c1` stands -9.2%. For `COCCOCCOCCOC`, the “viability change, negative = cytotoxic” value was 12.4%. Same read-out and setting: the figure for `CN(C)CCOCCN(C)CCO` is 5.66%; for `CCc1nccnc1C` it is 4.19%. On the same count and under the same terms, the figure for `SCCSCCS` is -3.75%. Take `C=C(C)C(=O)OCCCCCCOC(=O)C(=C)C`: the “viability change, negative = cytotoxic” value is 2.8%. In the case of `CC(=O)c1ccc(OCC(=O)N2CCCCC2)cc1`, the “viability change, negative = cytotoxic” value is -0.0047%. On to `Nc1cc(Cl)cc(S(=O)(=O)O)c1O`, for which the “viability change, negative = cytotoxic” value was -8.13% [at 78.9 µM].

For the molecule `Cc1ccccc1C(=O)N1CC/C(=N\OS(=O)(=O)O)c2ccc(Cl)cc21`, the “viability change, negative = cytotoxic” value is -2.36%. For the molecule `CCCCCCCC/C=C\CCCCCCCC(=O)OC[C@@H](O)[C@H]1OC[C@H](O)[C@H]1O`, the Potency entry was “inactive”. For `CCCCC(=O)N(C)C`, the “viability change, negative = cytotoxic” value was -1.25%.

Turning to `CN(C)CCCNCCC#N`, the “viability change, negative = cytotoxic” value was 4.83%. With `C=COCCOCCOC=C`, the “viability change, negative = cytotoxic” value is -0.172%. Same read-out and setting: under `Cc1ccc(S(=O)(=O)NC(=O)NC2CCCCCCC2)cc1` stands -5.19%. On the same count and under the same terms, under `OC(CCN1CCCCC1)(c1ccccc1)c1ccccc1` stands 17.2%; under `C[N+](C)(C)CC(O)CCl` (stereo not given), -9.5% [at 78.9 µM].
